SW480 rereplic: A quantitative high throughput screen for small molecules that induce DNA re-replication in SW480 colon adenocarcinoma cells. SW480 DNA re-replication, Hoechst DNA content imaging, 48 h. Potency, µM (doses to about 46.1 µM), inactives show at the highest dose re-replication activation, hits mostly activators. actives 1.8% (n = 340,000); also: % of control where 0% means no effect; nearly all actives have a fitted effect of over 55% in size
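250 cells/well; 23 nL cpd via pin tool; 48 hr, 37 C, 5% CO2; Hoechst 40 min; imager read of total nuclear intensity, ex 405/em 500-530 nm.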
HT1080-NT tox: qHTS for induction of synthetic lethality in tumor cells producing 2HG: qHTS for the HT-1080-NT fibrosarcoma cell line; HT-1080-NT fibrosarcoma viability, CellTiter-Glo ATP luminescence, 48 h; Potency, µM (top dose mostly 46.1 µM), for inactives: at the highest dose activity, negative = less viability, actives largely listed as cytotoxic; actives 1.6% (n = 360,000); AID 686970, 2013;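 also: NT is the 2HG producing partner of a matched IDH1 knockdown line; 0% = DMSO-treated cells and -100% = media-only wells without cells; nearly all actives have a fitted effect of over 55% in size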
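750 cells/well, RPMI + 5% FBS; 2 h settle, compound pin-transfer, 48 h at 37 degrees C. CellTiter-Glo 10 min RT, luminescence. Normalized to DMSO and media-only wells.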
KB-V1 cytotox: qHTS assay for MDR1-selective chemotherapeutics: Primary screen using the drug-selected MDR subline cells KB-V1; AID 1347076, 2019; Potency, µM (titrated, usually from 46.1 µM), usual class: cytotoxic; actives 3.4% (n = 400,000); KB-V1 MDR cells viability, CellTiter-Glo, 72 h; also: % is scaled to controls: 0 for no effect and ±100 for the full control effect; nearly all actives have a fitted effect of over 60% in size
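Cytotoxicity toward P-gp-expressing KB-V1 cells was determined as loss of CellTiter-Glo luminescence after 72 h at 37 degrees C. Compounds were tested in quantitative HTS format across a concentration range, with curves fitted to normalized data.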
HT1080 IDH1KD tx: qHTS for induction of synthetic lethality in tumor cells producing 2HG: qHTS for the HT-1080-IDH1KD cell line; HT-1080 IDH1 knockdown viability, ATP luminescence, 48 h; Potency, µM (highest dose often 46.1 µM), for inactives: top-dose activity, negative = toxicity, hits mostly cytotoxic; actives 2% (n = 360,000);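 also: 0% = DMSO wells and -100% = cell-free medium wells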
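After a 2 h attachment period, IDH1KD HT-1080 cells took pin-transferred compound for 48 h at 37 °C; ATP-based luminescence after 10 min room-temperature reagent incubation reported viability.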
KB-3-1 tox: qHTS assay for MDR1-selective chemotherapeutics: Primary screen using the parental adenocarcinoma cell KB-3-1; KB-3-1 viability, CellTiter-Glo ATP luminescence, 72 h; Potency, µM (titrated, usually from 46.1 µM), hits mostly cytotoxic; actives 1.4% (n = 400,000); also: % is scaled to controls: 0 for no effect and ±100 for the full control effect; nearly all actives have a fitted effect of over 60% in size
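Parental KB-3-1 adenocarcinoma cells in phenol-red-free DMEM with 10% FBS were pin-treated with compounds at several concentrations, incubated 72 h at 37 °C, and viability read by CellTiter-Glo luminescence; concentration-effect curves were fitted after normalization.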
MCF10A rerep: A quantitative high throughput screen for small molecules that induce DNA re-replication in MCF 10a normal breast cells; MCF 10A DNA re-replication, Hoechst nuclear intensity, 48 h; Potency, µM (top dose mostly 46.1 µM), for inactives: top-dose activity, positive = re-replication, actives largely listed as activators; actives 2.9% (n = 350,000); AID 624296, 2012; also: % of control where 0% means no effect; nearly all actives have a fitted effect of over 50% in size
An asterisk follows results filed as active; i = inactive; ? = inconclusive; · = not tested or not shown; [ ] = another dose, or the depositor's remark. Shown are actives, neighbours in structure and some others; about 7.9% of the full set was active somewhere. Calls follow the shape of the dose curve; as a rule, active = well fitted curve in the direction sought with a large enough effect; inconclusive = small, poorly fitted or top-dose-only effect, or another doubt; inactive = no such curve, though single readings can be large; an effect the other way counts as inactive or inconclusive. Potency is read from the fitted curve at half-maximal effect.

SMILES	SW480 rereplic	HT1080-NT tox	KB-V1 cytotox	HT1080 IDH1KD tx	KB-3-1 tox	MCF10A rerep
NS(=O)(=O)c1ccc(CCN2C(=O)CCC2=O)cc1	0.1%	29.9%	i	12.6%	i	-0.4%
O=C(c1ccccc1)c1ccc(OCCOCCN2CCN(Cc3ccccc3)CC2)cc1	?	18.4µM*	?	?	i	?
Brc1ccc2[nH]c3c(NCc4ccccn4)ncnc3c2c1	0.0%	?	?	16.4µM*	i	11.9%
Cc1ccc(C(=O)N/N=C\C2CC=CCC2)cc1[N+](=O)[O-] (stereo not given)	1.6%	-25.0%	?	?	i	-14.5%
O=C(NCc1ccccc1Cl)c1ccccc1CCc1ccccc1	-3.6%	-8.6%	i	-9.8%	i	2.8%
Nc1cccc(-c2cn3cc(C(F)(F)F)cc(Cl)c3n2)c1	-0.1%	-24.9%	?	-4.0%	i	18.8%
Cc1cc(=O)[nH]c(N/N=C/c2cccc(Br)c2)n1	-10.7%	0.4%	i	0.3%	i	2.3%
Cc1cc(NC(=O)c2c(F)cccc2F)n(-c2nc3ccccc3[nH]2)n1	8.2µM*	?	i	10µM*	?	11.6µM*
Cc1cc(C)c(NC(=O)CN2C(=O)c3cccnc3Sc3ccccc32)c(C)c1	·	·	i	·	i	·
CCCCN(C)Cc1c(O)ccc2c(-c3ccccc3)cc(=O)oc12	-16.8%	-14.1%	10.3µM*	-21.0%	?	-1.7%
Oc1ccc(Br)cc1-c1cc(-c2ccccc2)n[nH]1	?	29.1µM*	i	20.6µM*	i	?
C/C(CC(=O)c1ccccc1)=N\NC(=O)CC#N	-2.4%	-2.0%	i	-0.1%	i	-2.8%
COC(Cn1c(C)c(C(C)=O)c(C(C)=O)c1C)OC	-1.1%	1.4%	i	1.1%	i	-3.0%
O=C(Cc1ccc2c(c1)OCCO2)N1CCN(S(=O)(=O)c2cccc(Cl)c2Cl)CC1	-108.7%	2.0%	23.1µM*	0.7%	i	29.4%
CN(C)CCNc1ncnc2c1ncn2[C@H]1CN(Cc2ccc(F)cc2)C[C@@H](CO)O1	·	0.1%	i	16.6%	8.2µM*	·
Clc1ccc(SCCCCn2ccnc2)cc1	4.1%	-20.4%	i	-1.4%	i	10.3µM*
CCN1CCN(c2ncc3c(n2)CC(c2cc(OC)c(OC)c(OC)c2)CC3=O)CC1 (stereo not given)	4.11µM*	?	i	4.11µM*	?	20.6µM*
O=C(NC(Cc1c[nH]c2ccccc12)C(=O)Nc1ccc(OC(F)(F)F)cc1)c1cccs1 (stereo not given)	?	?	?	20.6µM*	11.6µM*	?
CC(=O)Nc1ccc(NC(=O)CSc2nnc3ccc(-c4ccc(F)cc4)nn23)cc1	-18.8%	2.4%	i	1.1%	i	-5.2%
CCOC(=O)c1cc([N+](=O)[O-])cc([N+](=O)[O-])c1Sc1ncnc2nc[nH]c12	11.6µM*	4.61µM*	?	4.61µM*	?	?
O=C(O)c1ccc2[nH]c3c(c2c1)CSCC3	-4.0%	11.4%	i	11.0%	i	-4.6%

Source: PubChem
